FBPA coupling cs = counter-screen for Giardia aldolase inhibitors: coupling enzyme system; coupling enzyme system counterscreen, AmpLite Red fluorescence; activity change, negative = inhibition, % at 58.2 µM, hits read low; 290,000 tested, 0.67% active; in the data active = activity change below about -30%
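First, compound is pin-transferred into glyceraldehyde-3-phosphate coupling-enzyme reagent at 57.5 uM final and held 10 min at RT. Next, substrate, coupling system and AmpLite Red are added. After 20 min RT, fluorescence (525/598 nm) is read.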
TrxR1 inh = inhibitors of rat thioredoxin reductase 1. recombinant rTrxR1, NADPH fluorescence consumption, selenite substrate. Potency, µM (series often up to 114 µM), hits mostly inhibitors. 390,000 tested, 1% active. AID 588453; also: nearly all actives have a fitted effect of over 65% in size
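Rat TrxR1 (90 nM in the dispensed reagent) was pre-reduced with 400 uM NADPH for 5 min at room temperature, then incubated with compound for 15 min. After 400 uM selenite was added, NADPH fluorescence (Ex 340/Em 450 nm) was followed for 8 min.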
RORgamma inh = ROR gamma (mouse) transcription inhibition; Drosophila S2 Gal4-RORgamma UAS-luciferase reporter, 20 h; P51450; 310,000 tested, 5.4% active; Potency, µM (titrated, usually from 53.6 µM), usual class: inhibitors; also: nearly all actives have a fitted effect of over 60% in size
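Luminescence from a UAS-regulated Photinus luciferase reporter in stably transfected Drosophila Schneider cells is measured; decreased signal marks ROR gamma inhibition. Fusion expression is induced by 700 uM copper sulfate for 20 hr.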
TrxR1 substrate = substrates of rat thioredoxin reductase 1. Potency, µM (doses to about 114 µM). purified TrxR1 substrate turnover, NADPH consumption readout. 390,000 tested, 0.01% active. AID 588456; also: nearly all actives have a fitted effect of over 50% in size
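Rat TrxR1, dispensed at 90 nM, was prereduced with 400 uM NADPH (final) for 5 min at ~22 deg C, then incubated with compound 15 min before 400 uM selenite. A first-read NADPH fluorescence drop versus no-compound background flagged substrates.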
Gal4-VP16 FLuc = inhibits Gal4-VP16 luciferase reporter, ROR gamma counter-screen; Drosophila S2 Gal4-VP16 UAS-luciferase, luminescence, 20 h; Potency, µM (titrated, usually from 53.6 µM), usual class: inhibitors; 310,000 tested, 3.5% active; AID 2546;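 also: Gal4-VP16 expression switched on by copper sulfate through the metallothionein promoter; nearly all actives have a fitted effect of over 50% in size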
GALK inhibitor = inhibitors of human galactokinase. Purified GALK, Kinase-Glo residual ATP luminescence. Potency, µM (titrated, usually from 57.5 µM), hits mostly inhibitors. 270,000 tested, 0.007% active. AID 1868
Target sequence (P51570 whole entry, looked up): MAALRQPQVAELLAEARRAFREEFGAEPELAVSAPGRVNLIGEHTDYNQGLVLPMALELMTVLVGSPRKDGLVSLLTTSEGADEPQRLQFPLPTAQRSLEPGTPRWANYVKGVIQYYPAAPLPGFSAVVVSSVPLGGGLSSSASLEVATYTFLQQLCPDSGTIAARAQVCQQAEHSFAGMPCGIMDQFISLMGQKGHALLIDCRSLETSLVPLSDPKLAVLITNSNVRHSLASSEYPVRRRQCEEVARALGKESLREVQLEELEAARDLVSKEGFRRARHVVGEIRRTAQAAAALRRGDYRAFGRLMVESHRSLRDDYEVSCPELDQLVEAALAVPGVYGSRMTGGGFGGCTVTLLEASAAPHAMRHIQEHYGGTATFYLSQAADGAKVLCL
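Luminescence from leftover ATP (Ultra-Glo luciferase/luciferin) served as read-out after a 1 h room-temperature reaction of 5 nM GALK with 35 uM ATP and 100 uM galactose.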
Hits are given with their value; n = inactive; u = inconclusive; x = not tested or not shown; [ ] = dose if it differs, or a comment. Sampled rows, rich in hits. Any-hit rate of the full collection: about 5.9%. Unless noted, calls follow the shape of the dose curve; as a rule, active = well fitted curve in the direction sought with a large enough effect; inconclusive = small, poorly fitted or top-dose-only effect, or another doubt; inactive = no such curve, though single readings can be large; an effect the other way counts as inactive or inconclusive.

SMILES | FBPA coupling cs | TrxR1 inh | RORgamma inh | TrxR1 substrate | Gal4-VP16 FLuc | GALK inhibitor
c1csc(CNc2nc3ccccc3n2CCN2CCOCC2)c1 | n | n | n | n | n | n
C=CCn1c(SCc2ccc(C(=O)O)cc2)nc2sc(C)c(C)c2c1=O | n | n | 4µM | n | 7.1µM | n
COC(=O)C(Cc1c[nH]c2ccccc12)NC(=O)c1cccs1 (stereo unspecified) | n | n | n | n | n | n
O=C(CSc1ccccn1)Nc1ccc(NC(=O)CSc2ccccn2)cc1 | n | n | n | n | n | n
Cc1ccc(/C=C2\SC(=S)N(CCCC(=O)N3CCOCC3)C2=O)cc1 | x | n | 3.2µM | n | u | n
N/C(Cc1ccc(Cl)cc1)=N\OC(=O)c1ccc2ccccc2c1 | n | n | n | n | 20µM | n
O=C(NC(=S)NNC(=O)c1ccco1)c1ccc(F)cc1 | n | n | 11µM | n | u | n
Cc1ccc(Nc2ncnc3ccccc23)cc1 | n | n | n | n | n | n
CN1CCN(C(=O)CCC(=O)NCc2ccc(F)cc2)CC1 | n | n | n | n | n | n
CN(C)S(=O)(=O)c1ccc(C(=O)Nc2nnc(-c3ccco3)o2)cc1 | n | n | 1µM | n | 3.2µM | n
CCSc1ncc(Cl)c(C(=O)Nc2ccc(S(=O)(=O)N(C)c3ccccc3)cc2)n1 | x | n | x | n | x | x
Cc1cc(C)cc(NC(=O)Cn2cc(S(=O)(=O)NC(C)(C)C)c(S(=O)(=O)NC(C)(C)C)c2)c1 | x | n | x | n | x | x
Cc1cc(Nc2ccccc2)nc(-c2ccccc2O)n1 | n | n | n | n | n | n
CCOC(=O)/C=C/C(=O)OCC(=O)NCc1ccccc1 | n | 25µM | u | n | n | n
CCCC(=O)NCn1nnc(-c2ccc(Cl)cc2)n1 | n | n | n | n | n | n
CN(C)c1ccc(P(=O)(COc2ccc([N+](=O)[O-])cc2)c2ccc(N(C)C)cc2)cc1 | n | n[11.4 µM] | n | u | n | n
CN1CCN(S(=O)(=O)c2ccc(NC(=O)c3ccc(F)cc3)cc2)CC1 | n | n | u | n | n | n
COC(=O)c1cccc(NC(=S)Nc2ccc(Cl)c(Cl)c2)c1 | n | u | n | n | n | n
CC(=O)Nc1ccc(CCNC(=O)c2ccc3ccccc3c2O)cc1 | x | n | x | n | x | x
Cc1ccc(NC(=O)c2nc(S(=O)(=O)Cc3ccccc3)ncc2Cl)cc1 | n | 8.9µM | u | n | 2.2µM | n
Cc1cccc(C(=O)Nc2nnc(-c3cccnc3)o2)c1 | n | n | 0.71µM | n | 1.3µM | n
Cc1ccc(N2CCN(c3ccc(NC(=O)CCC(=O)O)cc3)CC2)cc1 | n | n | n | n[0.457 µM] | n | n
Cc1cccc(C(=O)Nc2ccc3oc(-c4ccncc4)nc3c2)c1 | x | n | x | n | x | x
Cn1c(CSCCOc2ccccc2)n[nH]c1=S | n | n | 1µM | n | u | x
Cc1cccc(N2CC(C(=O)Nc3nnc(SCC(=O)Nc4cc(C)on4)s3)CC2=O)c1 (stereo unspecified) | -43.9 | n | n | n | n | n
SMILES | FBPA coupling cs | TrxR1 inh | RORgamma inh | TrxR1 substrate | Gal4-VP16 FLuc | GALK inhibitor
O=C1CSC(=S)N1/N=C/c1cc(Br)ccc1O | n | x | 11µM | x | u | n
COc1ccc(CN2C(=O)c3cccnc3C2=O)cc1S(=O)(=O)N1CCCCC1C (stereo unspecified) | n | n | n | n | n | n
CCOc1cccc(-c2cc(C(=O)N/N=C/c3ccc(OC)c(CN4CCOCC4)c3)c3ccccc3n2)c1 | n | n | 16µM | n | u | n
Cc1ccc(NC(=O)N2CCN(c3ncccc3C(F)(F)F)CC2)cc1 | n | n | u | n | n | n
COCCOC(=O)C1=C(C)N(Cc2ccccc2)C(=O)NC1c1cccc(OC)c1OC (stereo unspecified) | n | n | u | n | n | n
S=c1[nH]c2cnccc2n1Cc1ccccc1 | n | n | u | n | n | n
O=C(Nc1ccc(C(F)(F)F)cc1)C1CCN(S(=O)(=O)c2ccc(N3CCCC3=O)cc2)CC1 | n | n | n | n | 3.55µM | n
NC(=S)N/N=C1\CCOc2ccc(Cl)cc21 | n | n | 3.2µM | n | 8.9µM | n
O=[N+]([O-])c1ccc(N/N=C\c2cccn2-c2ccccc2)nc1 | n | n | 2.51µM | n | u | x
O=c1[nH]c(-c2ccccn2)nc(C(F)(F)F)c1Br | n | n | 2.24µM | n | 5.01µM | n
c1ccc(-c2nc3c(ccc4ccccc43)[nH]2)nc1 | n | n | 0.355µM | n | 1µM | n
Cc1ccc(-c2nc3ccccc3o2)cc1NC(=S)NC(=O)/C=C/c1ccco1 | n | n | 2µM | n | u | x
CN1CCC(N(C)CC(O)c2ccccc2)CC1 (stereo unspecified) | n | n | n | n | n | n
O=C(Cc1cccc2ccccc12)NCC(=O)N1CCN(Cc2cccc(C(F)(F)F)c2)CC1 | x | n | x | n | x | x
COc1cccc2c1CCc1c-2nc2ccccc2c1C(=O)O | -32.8 | u | u | n | 10µM | n
O=[N+]([O-])c1cccc(-c2ccc(C(=S)N3CCOCC3)o2)c1 | n | n | n | n | n | n
CN1CCC(OC(=O)c2ccc(Cl)cc2Cl)CC1 | n | n | n | n | n | n
O=C(CCN1CCN(c2ccccc2)CC1)N/N=C/c1ccc([N+](=O)[O-])o1 | n | u | 18µM | n | n | n
COc1ccccc1C(NC(C)=O)c1cc(Cl)c2cccnc2c1O (stereo unspecified) | n | n | 2.2µM | n | 2.8µM | n
CC(=O)C1(C)CC2=C(CCCC2(C)C)CC1C (stereo unspecified) | x | x | n | x | n | x
CCN(CC)CCn1c(NC(=O)c2ccc(C)cc2)nc2ccccc21 | n | n | u | n | u | n
Cc1cccc(NC(=O)c2ccc([N+](=O)[O-])o2)c1C | n | n | n | n | n[10 µM] | n
NNC(=O)c1cc(C2CC2)nc2ccc(Br)cc12 | n | n[2.29 µM] | n | n[2.29 µM] | n | n
CCc1ccc(Cc2cnc(NC(=O)C3=NCCN3)s2)cc1 | n | n | 7.08µM | n | u | n
CCC(C)c1ccc(NC(=S)NC2CCN(Cc3ccccc3)CC2)cc1 (stereo unspecified) | n | n | 7.1µM | n | 7.1µM | n
Cc1ccnc(NC(=O)c2ccc(Cl)cc2Cl)n1 | n | x | n | x | n | n
NC(=O)COC(=O)CCCSc1nc2ccccc2s1 | n | n | 7.9µM | n | 13µM | n

Source: PubChem BioAssay (National Center for Advancing Translational Sciences (NCATS))
